Measurements published in ChEMBL document CHEMBL3988442, “University of Dundee, Small-Polar-MMV Screening Library” (2021).
About 13,000 (27%) of roughly 48,000 compounds showed an effect of 50% or more. The list shows a part of the results.

system: Wolbachia pipientis; assay: Anti-Wolbachia Cell-Based Screen; format: functional; parameters: scale not given: in the data most compounds retested in dose-response had high values; settings: 5 µM

SMILES | Percent Effect [%]
Cn1ccnc1CN1CCN(CC(=O)NCC(F)(F)F)CC1 | 1.598
Cc1cccnc1CN1CCC(c2nnc(Cn3cccn3)n2C)CC1 | 7.8
O=C(CC1CCCO1)NCc1ccc(Br)cc1F (centres undefined) | 3.91
COc1cc(CNCCc2nc(C)cs2)cc2c1OCCO2.Cl | -10.19
COc1cccc(OCCc2cncc(C(N)=O)c2)c1 | -19.41
Cc1ccc(C(=O)N2CCn3cnc(COCC4CC4)c3C2)cn1.O=C(O)C(F)(F)F | -1.031
COc1ccc2c(C)nc(N3CCN([C@H]4CCCC[C@@H]4O)CC3)nc2c1 | -5.01
Cc1cnn(CC2CCCCN2Cc2nccn2CC(F)(F)F)c1 (centres undefined) | 101.7
CCc1ccccc1OC1CN(C(=O)c2ccnc(OC)c2)C1 | -7.047
CN1CC(=O)N(c2cccc(F)c2)CC12CCN(Cc1cccnc1)C2.O=C(O)C(F)(F)F.O=C(O)C(F)(F)F.O=C(O)C(F)(F)F (centres undefined) | -7.08
Cc1ccc(CN2C[C@H](OCC3CCN(C)CC3)[C@H]3COC[C@H]32)o1 | 110.9
N#Cc1ccc(N2CCC(c3nc(C(F)(F)F)c[nH]3)CC2)nc1 | -13.67
Cc1noc(C)c1C(=O)N1CCC2(CC1)CC(Oc1ccccc1)CO2 (centres undefined) | -6.513
CNC(=O)c1ccc(OC)c(NCc2noc(-c3ccsc3)n2)c1 | -18.11
CN(CCc1cn[nH]c1)C(=O)CCc1ccc(Cl)cc1 | 144.4
COc1ccc(OCc2nc(C(=O)N3CCC(NC(C)=O)C3)co2)cc1 (centres undefined) | 5.881
CCN(Cc1ccccc1)C1CCN(c2cc(C)nn2C)C1=O (centres undefined) | 8.776
Cc1nc(N2CCOCC2)nc2c1CCN(C(=O)C1(C#N)CC1)CC2 | -22.43
O=C(CSCCN1CCOCC1)N1CCc2ccccc2C1 | 125
CC1CN(C)CCN1C(=O)c1ccn(-c2ccc(F)cc2)n1 (centres undefined) | 101.7
Cc1cc(C)n(C2CCCN(C(=O)CN(C)C3CC3)C2)n1 (centres undefined) | -13.37
COc1ccc(-c2ccncc2)cc1CNC1CCCC1 | -7.134
COCC(C)NC(=O)c1nnn(-c2ccc(Br)cc2)n1 (centres undefined) | 4.837
O=C(O)C(F)(F)F.c1csc(CN2CCCn3cnc(COCC4CC4)c3C2)n1 | -1.239
CC(=O)N1CCOC(c2cncc(CCC(=O)N(C)C)n2)C1 (centres undefined) | 131.5

SMILES | Percent Effect [%]
CC(=O)NCC(=O)N1CCCC1c1ccc(CN2CCOCC2)cn1 (centres undefined) | 87.68
Cc1n[nH]c(C)c1CC(=O)N1CC[C@@](C)(O)[C@H](Oc2ccccc2)C1 | 132.6
O=C(CCc1nc2ccccc2[nH]1)NC1CCOC2(CCOCC2)C1 (centres undefined) | 103.6
CCC(CNS(N)(=O)=O)Oc1ccccc1F (centres undefined) | -4.298
O=C(O)C(F)(F)F.O=C(O)C(F)(F)F.c1cc(CN2CC[C@@H]3[C@@H](CO[C@H]3CN3CCOCC3)C2)cs1 | 92.79
Cl.Cn1nc(C2CCCN(Cc3ccc(F)c(F)c3)C2)c2nccnc21 (centres undefined) | 94.15
CCC(=O)N1CCN(C(=O)NC2CCc3ccccc3C2)CC1 (centres undefined) | -5.895
CCCN1CC2(CCN(C)CC2)CC1C(=O)NCCn1cccn1 (centres undefined) | 6.399
Cc1cc(C)cc(CN2CCCC2c2noc(C)n2)c1 (centres undefined) | -1.497
Cc1ccc2c(c1)CN(CC(=O)NCCc1ccc(F)cc1)CC(C)O2 (centres undefined) | 6.694
Cc1cnn(CC2CCCN2CC(=O)N(C)Cc2ccco2)c1 (centres undefined) | -7.327
CCOc1ccc(-c2nc(CN(C)Cc3c(C)noc3C)cs2)cc1 | -23.12
CS(=O)(=O)N1CCCc2sc(C(=O)NC3CC3)nc21 | -1.89
O=C(NCC1CC1)C1CN(C(=O)c2ccncc2)CC12CCOCC2 (centres undefined) | -0.9426
CCN(CC(O)c1ccc(C)cc1)C(=O)NC(C)C (centres undefined) | 91.44
Cc1nc(C)n(Cc2cccc(NC(=O)N(C)CCC(C)O)c2)n1 (centres undefined) | -6.821
COc1ccc(-n2ccnc2-c2cnc(C(C)C)nc2)cc1C(=O)O | -1.473
CC(NC(=O)N1CCN(c2ncccn2)CC1)c1ccc(C#N)cc1 (centres undefined) | -9.134
COC(=O)c1cccc(-c2c[nH]c(C)n2)c1 | -9.245
COCCC(=O)Nc1nccn1Cc1ccc(Br)cc1 | -0.6439
CN(C)S(=O)(=O)N1CCC2(CC1)CC(OCC1CC1)CO2 (centres undefined) | -4.528
CN1CCN(C(=O)c2nc3c(o2)CN(C(=O)c2cccnc2)C3)CC1.O=C(O)C(F)(F)F.O=C(O)C(F)(F)F | 7.797
CCC(C)Oc1cc(C(=O)Nc2nccs2)ccn1 (centres undefined) | -12.97
Cc1ncsc1CN1C[C@H](OCC(C)C)[C@H]2OCCC[C@H]21.O=C(O)C(F)(F)F | -14.06
